Assay results published in PubChem BioAssay (EPA / NIEHS).
Calls of active or inactive are those of the source. The calls were made as follows: active = hit-call score of the fitted dose curve at least 0.9, where 1 is the maximum; inactive = score below 0.9.

Assays:
Conditions in all cases: mRNA level, 48 h; actives raise or lower the signal
[1] = read-out: CYP2E1 (gene 1571); assay: LTEA_HepaRG_CYP2E1: Life Technologies and Expression Analysis (LTEA) Assay for CYP2E1 using HepaRG (AID 2283485)
How it was run: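 Human liver line HepaRG, plated 48 h, then serum-free induction medium + chemical x 48 h; 8-pt CRC from 100 uM, half-log, 0.5% DMSO, n=2. Readout: CYP2E1 mRNA qRT-PCR vs ACTB/GAPDH/POLR2A; bidirectional fit vs DMSO.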

[2] = read-out: CYP4A11 (gene 1579); assay: LTEA_HepaRG_CYP4A11: Life Technologies and Expression Analysis (LTEA) Assay for CYP4A11 using HepaRG (AID 2283486)
How it was run: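 Differentiated HepaRG cells, serum-free induction medium, exposed 48 h in duplicate to 8-point half-log series from 100 uM in 0.5% DMSO. CYP4A11 mRNA measured by qRT-PCR, normalized to ACTB, GAPDH, POLR2A; bidirectional fit versus DMSO.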

[3] = read-out: Cytochrome P450 3A4 (Homo sapiens) (UniProt P08684); assay: LTEA_HepaRG_CYP3A4: Life Technologies and Expression Analysis (LTEA) Assay for CYP3A4 using HepaRG (AID 2283487)
How it was run: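 CYP3A4 transcript measured by TaqMan qRT-PCR and normalized to three housekeeping genes after 48 h chemical exposure of human HepaRG cells. Top concentration 100 uM, half-log steps, 0.5% DMSO vehicle; gain or loss fitted against DMSO baseline.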

[4] = read-out: DNA damage-inducible transcript 3 (DDIT3), DDIT3 (gene 1649); assay: LTEA_HepaRG_DDIT3: Life Technologies and Expression Analysis (LTEA) Assay for DNA damage-inducible transcript 3 (DDIT3) using HepaRG (AID 2283488)
How it was run: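 HepaRG plated 48 h, switched to serum-free induction medium, dosed 48 h (100 uM top, half-log, 8 pts, 0.5% DMSO, n=2); RNA isolated; DDIT3 by qRT-PCR; bidirectional curve fit vs DMSO.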

[5] = read-out: Pro-epidermal growth factor (Homo sapiens) (UniProt P01133); assay: LTEA_HepaRG_EGF: Life Technologies and Expression Analysis (LTEA) Assay for Epidermal growth factor (EGF) using HepaRG (AID 2283489)
How it was run: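 Differentiated human HepaRG cells, plated 48 h then switched to serum-free induction medium, were exposed for 48 h to test chemicals (8-point half-log series, top 100 uM, 0.5% DMSO). EGF mRNA was quantified by qRT-PCR, normalized to ACTB, GAPDH, POLR2A.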

[6] = read-out: Early growth response protein 1 (EGR1) transcription factor, EGR1 (gene 1958); assay: LTEA_HepaRG_EGR1: Life Technologies and Expression Analysis (LTEA) Assay for Early growth response protein 1 (EGR1) transcription factor using HepaRG (AID 2283490)
How it was run: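 Differentiated human HepaRG cells in serum-free induction medium were exposed in duplicate for 48 h to eight concentrations (top 100 uM, half-log steps) in 0.5% DMSO. EGR1 mRNA was quantified by qRT-PCR, normalized to ACTB, GAPDH and POLR2A, and fitted bidirectionally versus DMSO.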

[7] = read-out: Ezrin (EZR), EZR (gene 7430); assay: LTEA_HepaRG_EZR: Life Technologies and Expression Analysis (LTEA) Assay for Ezrin (EZR) using HepaRG (AID 2283491)
How it was run: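 HepaRG, 48 h chemical exposure, 8-pt half-log series from 100 uM, 0.5% DMSO vehicle, duplicates. Read-out: EZR mRNA by TaqMan qRT-PCR (Fluidigm array), housekeeping-normalized; bidirectional curve fit vs DMSO baseline.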

[8] = read-out: Cytochrome P450 3A7 (Homo sapiens) (UniProt P24462); assay: LTEA_HepaRG_CYP3A7: Life Technologies and Expression Analysis (LTEA) Assay for CYP3A7 using HepaRG (AID 2283492)
How it was run: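 HepaRG cells plated 48 h, then dosed in serum-free induction medium for 48 h at 8 concentrations (top 100 uM, half-log steps, 0.5% DMSO). CYP3A7 mRNA by qRT-PCR, normalised to ACTB/GAPDH/POLR2A; bidirectional fit versus DMSO.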

[9] = read-out: CYP3A5 (gene 1577); assay: LTEA_HepaRG_CYP3A5: Life Technologies and Expression Analysis (LTEA) Assay for CYP3A5 using HepaRG (AID 2283493)
How it was run: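 HepaRG plated 48 h, switched to serum-free induction medium, chemicals added 48 h (max 100 uM, half-log, 0.5% DMSO). RNA isolated; CYP3A5 by TaqMan qRT-PCR. Gain/loss vs DMSO.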

[10] = read-out: Fatty Acid-Binding Protein 1 (FABP1), FABP1 (gene 2168); assay: LTEA_HepaRG_FABP1: Life Technologies and Expression Analysis (LTEA) Assay for Fatty Acid-Binding Protein 1 (FABP1) using HepaRG (AID 2283494)
How it was run: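 Differentiated human HepaRG cells were exposed in duplicate for 48 h in serum-free induction medium to 8-point half-log concentration series topping at 100 uM in 0.5% DMSO. FABP1 mRNA measured by TaqMan qRT-PCR, normalized to ACTB/GAPDH/POLR2A; bidirectional fit versus DMSO.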

Sequence of Cytochrome P450 3A4 (Homo sapiens) (P08684 whole entry, looked up): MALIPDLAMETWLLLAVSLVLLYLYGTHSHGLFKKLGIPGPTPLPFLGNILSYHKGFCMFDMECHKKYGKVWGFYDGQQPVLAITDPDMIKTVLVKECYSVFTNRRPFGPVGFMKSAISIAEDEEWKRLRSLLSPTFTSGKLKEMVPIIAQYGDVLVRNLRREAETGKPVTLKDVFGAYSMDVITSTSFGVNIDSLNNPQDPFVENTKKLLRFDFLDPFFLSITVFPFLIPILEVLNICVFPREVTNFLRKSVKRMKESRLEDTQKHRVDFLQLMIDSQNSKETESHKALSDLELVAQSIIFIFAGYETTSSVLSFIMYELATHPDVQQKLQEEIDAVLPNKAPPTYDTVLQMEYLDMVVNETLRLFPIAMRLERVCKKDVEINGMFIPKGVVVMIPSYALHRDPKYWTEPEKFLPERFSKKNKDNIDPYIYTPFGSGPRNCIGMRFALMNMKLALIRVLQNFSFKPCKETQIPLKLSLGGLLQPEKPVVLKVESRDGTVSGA
Sequence of Cytochrome P450 3A7 (Homo sapiens) (P24462 whole entry, looked up): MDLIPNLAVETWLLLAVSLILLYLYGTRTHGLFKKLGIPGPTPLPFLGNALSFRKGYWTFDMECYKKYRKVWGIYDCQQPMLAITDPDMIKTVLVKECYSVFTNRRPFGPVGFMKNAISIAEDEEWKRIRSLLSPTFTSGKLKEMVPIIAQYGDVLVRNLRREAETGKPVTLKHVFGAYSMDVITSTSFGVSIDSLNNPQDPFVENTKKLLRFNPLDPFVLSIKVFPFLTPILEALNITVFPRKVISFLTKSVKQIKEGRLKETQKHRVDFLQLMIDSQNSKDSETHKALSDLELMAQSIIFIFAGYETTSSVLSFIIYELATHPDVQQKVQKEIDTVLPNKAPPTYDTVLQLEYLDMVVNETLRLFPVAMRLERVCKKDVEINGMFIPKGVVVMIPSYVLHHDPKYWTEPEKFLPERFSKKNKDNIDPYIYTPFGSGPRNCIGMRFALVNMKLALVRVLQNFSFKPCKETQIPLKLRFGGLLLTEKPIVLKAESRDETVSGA

**Q.** With CC(=O)Nc1ccc(O)cc1 as the compound, how does the outcome [1] read?
**A.** The outcome was “inactive”.

**Q.** And the outcome [2]?
**A.** The outcome was “inactive”.

**Q.** What about the outcome [3] of the same compound?
**A.** Its outcome is “inactive”.

**Q.** And the outcome [4]?
**A.** Its outcome is “inactive”.

**Q.** What about the outcome [5] of the same compound?
**A.** Its outcome is “inactive”.

**Q.** And the outcome [6]?
**A.** Its outcome is “inactive”.

**Q.** What about the outcome [7] of the same compound?
**A.** Its outcome is “inactive”.

**Q.** What about the outcome [8] of the same compound?
**A.** The outcome was “inactive”.

**Q.** What about the outcome [9] of the same compound?
**A.** The outcome was “inactive”.

**Q.** What about the outcome [10] of the same compound?
**A.** The outcome was “inactive”.

**Q.** Which results are given for CS(=O)(=O)c1ccc([C@@H](CC2CCCC2)C(=O)Nc2cnccn2)cc1Cl?
**A.** AC50 [4]: 71.2 µM (active); outcome [5]: inactive; AC50 [6]: 83.9 µM (active); outcome [7]: inactive; AC50 [10]: 63.4 µM (active)

**Q.** For CCCCCCCCCCCCCCC, which AC50 [1] is on record?
**A.** Its AC50 is 1.94 µM (active).

**Q.** And the outcome [2]?
**A.** Its outcome is “inactive”.

**Q.** What about the AC50 [3] of the same compound?
**A.** Its AC50 is 8.75 µM (active).

**Q.** And the outcome [4]?
**A.** The outcome was “inactive”.

**Q.** And the outcome [5]?
**A.** The outcome was “inactive”.

**Q.** What about the outcome [6] of the same compound?
**A.** The outcome was “inactive”.

**Q.** What about the outcome [7] of the same compound?
**A.** The outcome was “inactive”.

**Q.** And the AC50 [8]?
**A.** The AC50 was 14.9 µM (active).

**Q.** What about the outcome [9] of the same compound?
**A.** The outcome was “inactive”.

**Q.** And the outcome [10]?
**A.** Its outcome is “inactive”.

**Q.** For CN(C)CCOC(c1ccccc1)c1ccccc1, which outcome [4] is on record?
**A.** The outcome was “inactive”.

**Q.** What about the outcome [5] of the same compound?
**A.** The outcome was “inactive”.

**Q.** And the outcome [6]?
**A.** Its outcome is “inactive”.

**Q.** And the outcome [7]?
**A.** Its outcome is “inactive”.

**Q.** What about the outcome [10] of the same compound?
**A.** Its outcome is “inactive”.

**Q.** For OCC(CO)(CBr)CBr, which outcome [1] is on record?
**A.** The outcome was “inactive”.

**Q.** What about the AC50 [2] of the same compound?
**A.** Its AC50 is 0.411 µM (active).

**Q.** What about the outcome [3] of the same compound?
**A.** Its outcome is “inactive”.

**Q.** And the outcome [4]?
**A.** Its outcome is “inactive”.

**Q.** What about the outcome [5] of the same compound?
**A.** Its outcome is “inactive”.

**Q.** And the outcome [6]?
**A.** The outcome was “inactive”.

**Q.** And the outcome [7]?
**A.** The outcome was “inactive”.

**Q.** What about the outcome [8] of the same compound?
**A.** Its outcome is “inactive”.

**Q.** And the outcome [9]?
**A.** The outcome was “inactive”.

**Q.** What about the outcome [10] of the same compound?
**A.** The outcome was “inactive”.

**Q.** Which results are given for CCCCC(CC)C(=O)O (stereo unspecified)?
**A.** outcome [1]: inactive; outcome [2]: inactive; outcome [3]: inactive; outcome [4]: inactive; outcome [5]: inactive; outcome [6]: inactive; outcome [7]: inactive; outcome [8]: inactive; outcome [9]: inactive; outcome [10]: inactive

**Q.** How did the AC50 [1] turn out when O=C(CCCN1CCC(O)(c2ccc(Cl)cc2)CC1)c1ccc(F)cc1 was run?
**A.** The AC50 was 66.2 µM (active).

**Q.** And the AC50 [2]?
**A.** The AC50 was 73.5 µM (active).

**Q.** What about the AC50 [4] of the same compound?
**A.** The AC50 was 73.9 µM (active).

**Q.** And the outcome [5]?
**A.** Its outcome is “inactive”.

**Q.** And the AC50 [6]?
**A.** Its AC50 is 94.4 µM (active).

**Q.** And the outcome [7]?
**A.** The outcome was “inactive”.

**Q.** What about the AC50 [8] of the same compound?
**A.** Its AC50 is 75.8 µM (active).

**Q.** And the outcome [9]?
**A.** Its outcome is “inactive”.

**Q.** And the AC50 [10]?
**A.** The AC50 was 93.2 µM (active).

**Q.** What does the source list for CCCCCCCCCCCCOS(=O)(=O)O?
**A.** AC50 [1]: 92.9 µM (active); AC50 [4]: 71.9 µM (active); outcome [5]: inactive; outcome [6]: inactive; outcome [7]: inactive; outcome [9]: inactive; AC50 [10]: 87.6 µM (active)
